ALOX12 inh – blocks human arachidonate 12S-lipoxygenase; P18054; purified 12hLO, xylenol orange hydroperoxide absorbance; Potency, µM (highest dose often 108 µM), hits mostly inhibitors; hit rate 1.1% among 580,000; AID 1671190
Target sequence (P18054 whole entry, looked up): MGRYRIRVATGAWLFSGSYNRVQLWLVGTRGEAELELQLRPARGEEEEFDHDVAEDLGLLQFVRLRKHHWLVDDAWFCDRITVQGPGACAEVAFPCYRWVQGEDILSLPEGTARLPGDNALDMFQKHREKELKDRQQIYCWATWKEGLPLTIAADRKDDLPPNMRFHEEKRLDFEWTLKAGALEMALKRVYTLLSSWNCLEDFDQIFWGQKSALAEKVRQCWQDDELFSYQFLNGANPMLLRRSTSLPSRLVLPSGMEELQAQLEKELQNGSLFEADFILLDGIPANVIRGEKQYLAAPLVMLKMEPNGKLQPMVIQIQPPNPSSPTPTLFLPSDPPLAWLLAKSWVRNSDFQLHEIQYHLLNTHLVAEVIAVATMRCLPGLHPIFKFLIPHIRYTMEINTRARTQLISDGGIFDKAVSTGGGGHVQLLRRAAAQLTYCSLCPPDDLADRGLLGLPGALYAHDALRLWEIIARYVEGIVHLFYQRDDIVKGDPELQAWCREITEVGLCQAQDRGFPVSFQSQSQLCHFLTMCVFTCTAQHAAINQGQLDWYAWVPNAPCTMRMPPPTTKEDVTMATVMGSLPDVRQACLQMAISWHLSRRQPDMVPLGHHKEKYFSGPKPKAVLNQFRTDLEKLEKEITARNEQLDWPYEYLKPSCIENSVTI
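Purified human 12hLO (150 nM final) in 25 mM Hepes, 0.01% Triton X-100, pH 7.0 was preincubated 15 min at room temperature with compound. Then 40 uM arachidonic acid was added, 30 min. Hydroperoxide was read by Fe-XO absorbance ratio 573/405 nm.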
TGFb inhibitor – blocks TGF-b signaling; HepG2 CAGA-GFP TGF-b/SMAD3 reporter, GFP fluorescence, 18 h; TGF-beta stimulated, 500 pg/mL final; Potency, µM (series often up to 46.1 µM), hits mostly inhibitors; hit rate 1.2% among 410,000; AID 588855; also: nearly all actives have a fitted effect of over 65% in size
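HEPG2 CAGA-GFP reporter cells (1000/well, DMEM with 1% FBS) received compounds, then recombinant TGF-beta at 500 pg/mL final for 18 hours at 37 degrees C. Per-cell GFP summed per well was normalised to unstimulated and stimulated DMSO controls before curve fitting.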
ATXN2 expr inh – ATXN2 expression inhibition | hit rate 0.72% among 360,000 | HEK-293 ATXN2-luciferase reporter, luminescence, 24 h | Potency, µM (doses to about 57 µM), usual class: inhibitors; also: nearly all actives have a fitted effect of over 55% in size
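ATXN2-luciferase reporter cells (luciferase flanked by upstream and downstream ATXN2 gene portions) were treated 24 h at 37 °C with compounds at up to 57 uM. SteadyGlo luminescence gave expression; GF-AFC fluorescence gave viability.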
S2 tox – reduces viability in counter-screen for ATXN expression inhibitors; S2 cells (HEK-293 line with an ATXN2-luciferase reporter) viability, CellTiter-Fluor protease fluorescence, 24 h; Potency, µM (top dose mostly 56.7 µM), hits mostly cytotoxic; hit rate 0.49% among 400,000; also: nearly all actives have a fitted effect of over 40% in size
HepG2 tox – counter-screen for TGF-b inhibitors: cytotoxicity in HepG2 cells; HepG2 CAGA-GFP viability, ATP luminescence, 18 h; Potency, µM (titrated, usually from 46.1 µM), actives largely listed as cytotoxic; hit rate 0.76% among 410,000; AID 588856
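CellTiter-Glo luminescence gave cytotoxicity after 18 hours at 37 degrees C. The cells were HepG2 CAGA-GFP in 1% FBS DMEM, stimulated with 500 pg/mL TGF-beta after compound addition. %Activity was normalised to no-cell wells (complete cell-killing) and DMSO (no toxicity), and curves were fitted and classified.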
A number is an active result; [ ] = dose if it differs, or a comment. This is a sample that favours compounds with a hit; in the whole collection about 2.7% have one here. Calls follow the shape of the dose curve; as a rule, active = well fitted curve in the direction sought with a large enough effect; inconclusive = small, poorly fitted or top-dose-only effect, or another doubt; inactive = no such curve, though single readings can be large; an effect the other way counts as inactive or inconclusive.

For CCOC(=O)c1sc(NC(=O)c2ccco2)c(C#N)c1C the results were ALOX12 inh inactive, TGFb inhibitor inactive, ATXN2 expr inh inactive, S2 tox inactive and HepG2 tox inactive.
`CCCCCn1c(=O)c2ccccc2n2c(=S)[nH]nc12` gave ALOX12 inh 44.7µM, TGFb inhibitor inactive, S2 tox inactive and HepG2 tox inactive.
`CC(C)OP(=O)(OC(C)C)/C(C=O)=N\Nc1ccc([N+](=O)[O-])cc1` gave ALOX12 inh inconclusive, TGFb inhibitor inconclusive, S2 tox 28µM and HepG2 tox inactive.
For CNC(=O)c1ccccc1NC(=O)CC1CCCC1 the results were ALOX12 inh inactive.
`COc1ccc(-c2nc3cc(NC(=O)COc4ccc(F)cc4)ccc3o2)cc1` gave ALOX12 inh inconclusive, TGFb inhibitor inactive, ATXN2 expr inh inactive, S2 tox inactive and HepG2 tox inactive.
For COc1ccc2c(C)c(CC(=O)NC3CC(C)(C)NC(C)(C)C3)c(=O)oc2c1OC the results were ALOX12 inh inactive.
`CNCc1ccc(-c2ccc(Br)cc2)o1` gave ALOX12 inh 28µM.
O=S(Cc1ccc(Br)cc1)Cc1nnc(SCc2ccc(Cl)cc2)n1-c1ccccc1 (configuration not stated) was read as ALOX12 inh inconclusive, TGFb inhibitor inactive, ATXN2 expr inh inactive, S2 tox inconclusive and HepG2 tox inactive.
Screening COC(=O)c1nc2ccccc2nc1N1CCN(Cc2ccccc2)CC1 returned ALOX12 inh inactive.
For CCOC(=O)C1=C(CN2CCCCC2)NC(=O)NC1c1ccc(OC)cc1 (configuration not stated) the results were ALOX12 inh 45µM, TGFb inhibitor inconclusive and HepG2 tox inactive.
For O=C(N/N=C/c1cc(Br)cc(Cl)c1O)c1ccc2c(c1)OCO2 the results were ALOX12 inh 22µM, TGFb inhibitor inconclusive, ATXN2 expr inh 13µM, S2 tox inactive and HepG2 tox inactive.
Screening CN(C)S(=O)(=O)c1cccc(N=C2NN=C(c3ccccc3)CS2)c1 returned ALOX12 inh inactive, TGFb inhibitor inactive, ATXN2 expr inh inactive, S2 tox inconclusive and HepG2 tox inactive.
`Cc1cccc(C)c1Nc1c(-c2ccc(O)cc2)nc2sccn12` gave ALOX12 inh 20µM, TGFb inhibitor inconclusive, ATXN2 expr inh inactive, S2 tox inactive and HepG2 tox inactive.
Screening COc1ccccc1CC(=O)NCc1nnc2cc(-c3nc(C)no3)ccn12 returned ALOX12 inh inactive.
`CCCc1ccc(S(=O)(=O)N2CCC(c3nnc(-c4cccc(C)c4)o3)CC2)cc1` gave ALOX12 inh inactive, TGFb inhibitor inconclusive, ATXN2 expr inh 10µM and HepG2 tox inactive.
Screening OCCNc1c2ccccc2nc2ccccc12 returned ALOX12 inh inactive, TGFb inhibitor inconclusive, ATXN2 expr inh 19µM and HepG2 tox inactive.
Screening CC(OC(=O)C1CCN(S(=O)(=O)c2ccc(C(C)(C)C)cc2)CC1)C(=O)N1CCCCCC1 (configuration not stated) returned ALOX12 inh inactive.
CN(C)c1ncc2nc(-c3cc(F)cc(F)c3)c(=O)n(Cc3cccs3)c2n1 was read as ALOX12 inh inactive.
For Cc1cc(S(=O)(=O)N(C)C)cc(NS(=O)(=O)c2cccc(Cl)c2Cl)c1C the results were ALOX12 inh inactive.
For COc1cc(/C=C(\C#N)C(=O)Nc2ccc(OC(F)(F)F)cc2)cc(OC)c1OC the results were ALOX12 inh inactive.
Screening Cc1ccc(C(=O)NC(=S)Nc2ccc(N3CCOCC3)cc2)cc1C returned ALOX12 inh 17.8µM, TGFb inhibitor inactive, ATXN2 expr inh inactive, S2 tox inactive and HepG2 tox inactive.
Screening O=C(c1ccc(Cl)cc1)N1CCNc2cnc(Nc3ccccc3)nc2C1 returned ALOX12 inh inactive.
Screening COc1ccc(-c2cc(C)no2)cc1S(=O)(=O)CCC(=O)Nc1cc(C)cc(C)c1 returned ALOX12 inh inactive.
Screening O=C(NCc1ccc(F)cc1)c1ccccc1-c1ccccc1 returned ALOX12 inh inactive.
For O=C(/C=C/c1cccc(Cl)c1)c1cccc(O)c1 the results were ALOX12 inh inactive.
Screening COc1ccc(-c2nc(N/N=C(\C)c3ccc(O)cc3)c3ccccc3n2)cc1 returned ALOX12 inh inactive, TGFb inhibitor 14µM, ATXN2 expr inh inconclusive, S2 tox inconclusive and HepG2 tox inactive.
`COc1cc([C@H]2c3[nH]c4ccccc4c3C[C@H]3C(=O)N4[C@@H](c5cc(OC)c(OC)c(OC)c5)c5[nH]c6ccccc6c5C[C@H]4C(=O)N23)cc(OC)c1OC` gave TGFb inhibitor inconclusive, ATXN2 expr inh inconclusive, S2 tox 16µM and HepG2 tox 14µM.
CC1=NOC(=O)/C1=C\c1ccc(-c2ccc(Br)cc2)o1 was read as ALOX12 inh 45µM, TGFb inhibitor inconclusive, ATXN2 expr inh inactive[11.3 µM], S2 tox inconclusive and HepG2 tox inactive.
For COc1ccc2nc(N=Nc3ccc(O)c4ccccc34)sc2c1 the results were ALOX12 inh inactive, TGFb inhibitor inconclusive, ATXN2 expr inh 14µM, S2 tox 14µM and HepG2 tox inactive.
Screening COc1ccc2nc(NC(=O)c3cc(C)oc3C)sc2c1 returned ALOX12 inh inactive, TGFb inhibitor inactive, ATXN2 expr inh inactive, S2 tox inactive and HepG2 tox inactive.
Screening Cn1c(=O)c2c(nc(NCc3ccco3)n2C)n(C)c1=O returned ALOX12 inh inactive, TGFb inhibitor inactive, ATXN2 expr inh inactive, S2 tox inactive and HepG2 tox inactive.
For C/C(=N\Nc1cc(N2CCCCC2)nc(C)n1)c1ccc(Br)cc1 the results were ALOX12 inh inconclusive, TGFb inhibitor 10µM, ATXN2 expr inh inconclusive, S2 tox inactive and HepG2 tox 16µM.
`CCOc1ccc(NCc2cccn2-c2nnc(N3CCC(C(=O)NCCCN4CCCCC4C)CC3)s2)cc1` (configuration not stated) gave ALOX12 inh inactive, TGFb inhibitor inactive, S2 tox inactive and HepG2 tox 20µM.
O=C(OCn1ncc(Br)c(Br)c1=O)c1ccc(F)cc1 was read as TGFb inhibitor 11.2µM, ATXN2 expr inh 7.94µM, S2 tox 14.1µM and HepG2 tox 10µM.
`O=C(CCn1cnc2ccccc2c1=O)Nc1cccc(Cl)c1Cl` gave ALOX12 inh inactive, TGFb inhibitor inactive, S2 tox 0.16µM and HepG2 tox inactive.
COc1cccc(/C=N/NC(=O)C(C)n2nc(C)c([N+](=O)[O-])c2C)c1O (configuration not stated) was read as ALOX12 inh inactive, TGFb inhibitor inactive, ATXN2 expr inh 25µM, S2 tox inconclusive and HepG2 tox inactive.
Cc1ccnc2c1ccc1ccccc12 was read as ALOX12 inh inactive, TGFb inhibitor inactive, ATXN2 expr inh inactive, S2 tox inactive and HepG2 tox inactive.
`COc1ccc(C)cc1NC(=O)COC(=O)c1c(C)nn(-c2ccccc2)c1C` gave ALOX12 inh inactive, TGFb inhibitor inactive, ATXN2 expr inh 22µM, S2 tox inconclusive and HepG2 tox inactive.
For COc1ccc(C(CCN2CCOCC2)c2c(OC)cc(OC)c3ccc(=O)oc23)cc1 (configuration not stated) the results were ALOX12 inh inactive, TGFb inhibitor inconclusive, ATXN2 expr inh inactive, S2 tox inconclusive and HepG2 tox inactive.
